Source: PubChem BioAssay (Sanford-Burnham Center for Chemical Genomics)
TROY signal inh: TROY signaling inhibition | Q293 LMP1-TROYcd NF-kB luciferase reporter, 4 h | inhibition, % at 10 µM | 360,000 compounds, 0.98% hits;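 active means compounds whose plate-normalised and pattern-corrected inhibition of the luciferase reporter signal at the single screening dose is 50% or more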
TWEAK Fn14 block: blocks TWEAK-Fn14 interaction in a reporter cell assay. TWEAK-stimulated Fn14 reporter cells, luciferase luminescence, 8 h. inhibition, % at 10 µM. 360,000 compounds, 2% hits. AID 1159606; in the data active means inhibition above about 50%
Peg3 prom inh: reduces Peg3 promoter-driven luciferase expression in HeLa; 360,000 compounds, 1.7% hits; HeLa PEG-Prom luciferase reporter, luminescence, overnight; inhibition, % at 20 µM;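 active means inhibition of at least 50% at 20 µM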
HIF-2a block: inhibitors of HIF-2a | 786-0 RCC cells HIF-2a reporter, luciferase luminescence, overnight | inhibition, % at 18.8 µM | 360,000 compounds, 0.72% hits;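 active means inhibition of the luminescence signal of 40% or more relative to plate controls, in a single-dose primary screen at 18.75 µM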
KKLEB cytotox: CF airway cell cytotoxicity counter-screen; KKLEB CF airway cells viability, ATPlite luminescence, overnight; stronger effect = lower value; cells stimulated with P. aeruginosa culture filtrate; activity change (cytotoxicity), % at 5 µM; 360,000 compounds, 0.36% hits;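 active means corrected activity change at or below -50% at 5 µM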
CF NFkB block: blocks PAF-induced NF-kB reporter in cystic fibrosis cells; 360,000 compounds, 0.86% hits; KKLEB NF-kB-GFP reporter, GFP fluorescence overnight; inhibition, % at 5 µM;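 active means at least 50% inhibition at 5 µM, scaled per plate between neutral and stimulator controls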;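 further: PAF is a Pseudomonas aeruginosa culture filtrate used as stimulus; plate controls were PAF-stimulated DMSO wells for no effect and unstimulated DMSO wells for full effect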
* = called active by the depositor; nt = no result given; ! = not confirmed by another sample. Shown are actives, neighbours in structure and some others; about 4% of the full set was active somewhere.

SMILES	TROY signal inh	TWEAK Fn14 block	Peg3 prom inh	HIF-2a block	KKLEB cytotox	CF NFkB block
Cc1ccc(NC(=O)c2ccc(OC(F)(F)F)cc2)cc1S(=O)(=O)N(C)C	12.6	51.7*	-27.7	-26.4	6.0	-2.1
CC(=O)c1ccc(NC(=O)c2ccc(NC(=O)CCS(=O)(=O)c3cccs3)cc2)cc1	51.0*	25.3	-288.7	-64.4	-0.5	16.3
CN(C)c1ccc(C=c2c3ccccc3n3c2c2ccccc2[n+]3C)cc1	23.0	25.1	71.4*	-8.7	-7.6	23.0
CC1=NN(c2nc(-c3ccc(C)cc3)cs2)C(=O)C1N=Nc1ccccc1O (configuration not stated)	0.1	62.2*	17.8	-32.1	14.5	-14.4
COc1ccc(-n2nnnc2C(CCc2ccccc2)N2CCN(C/C=C/c3ccccc3)CC2)cc1 (configuration not stated)	18.9	6.5	16.4	-17.6	-27.5	13.9
CCOC(=O)CC1(CCc2ccccc2)Oc2ccccc2O1	nt	nt	nt	14.2	nt	nt
O=C(COC(=O)C1CC(=O)N(c2ccc3c(c2)OCCO3)C1)NC1CCCc2ccccc21 (configuration not stated)	40.6	56.1*	-12.8	12.3	-11.2	9.8
COC(=O)Cc1ccc2sc(-c3ccccc3)nc2c1	12.0	55.9*	-112.6	-183.4	-5.3	3.9
COc1ccc(CNC(=O)CSc2nnc3c(n2)[nH]c2ccc(F)cc23)cc1	-5.6	13.2	12.4	-8.5	-9.8	5.9
CCCc1cc2nnc(SCC(=O)N(C)C3CCCCC3)n2c(N)n1	-24.8	7.7	-0.2	1.5	0.5	7.1
FC(F)C(F)(F)Oc1cccc(Nc2nccn3c(-c4cccc5ccccc45)cnc23)c1	22.4	13.6	-11.8	-12.2	-6.2	11.4
CN(C)c1ccc(N=Nc2cccc(F)c2)cc1	18.6	51.7*	-280.6	-173.3	-0.6	-35.8
CCC(C)Sc1cc(-c2nc3ccc(C)cn3c2NCc2ccccc2)ccc1OC (configuration not stated)	24.3	78.2*!	95.9*	-120.3	-32.2	57.5*
COCCC1CCCCN1C(=O)c1cc(COc2ccc(C)nc2)on1 (configuration not stated)	-15.0	1.9	-53.1	-65.3	-94.8*	68.7*
CCCCOc1ccc(CSC(=N)N)cc1Cl	-50.0	-3.6	93.1*	-82.4	-1.1	-13.7
COc1ccc(-n2c(=O)c3ccccc3n(Cc3cccc(C)c3)c2=O)cc1OC	-3.0	15.2	9.4	20.8	-14.4	9.3
O=c1cc(-c2ccccc2)oc2ccc(Br)cc12	-38.6	-18.9	-277.5	-307.2	-7.9	-22.1
O=C(NCCc1cccs1)c1ccc(Cl)cc1	3.4	58.9*	-133.9	-105.7	-3.2	4.6
O=C(CCc1nc(-c2ccccc2Cl)no1)Nc1cccnc1	-8.5	5.2	13.7	4.1	-1.8	-3.5
CCOC(=O)CSc1nc(C)cc(C)c1C#N	5.1	5.2	-22.6	-7.7	-1.5	7.1
CC(=O)c1ccc(-c2cccc(-c3nc4ccccn4c3NC3CCCCC3)c2)cc1	17.3	22.3	62.0*	-75.6	-19.2	30.3
CC(C)(C)NC(=O)CON=C1c2ccccc2-c2ccccc21	-0.6	32.1	10.9	-20.7	-17.3	9.6
COCc1cc(CNC(=O)C2CCC(=O)N(Cc3ccccc3F)C2)[nH]n1 (configuration not stated)	-3.5	-12.8	-1.6	-20.1	16.5	-25.0
CCc1nc2ccc(C(=O)NCCc3ccccn3)cn2c1N(C)CCC(C)C	-20.2	-10.3	10.6	13.7	4.6	-0.2
O=S(=O)(NC1c2cccc3cccc(c23)C1Sc1ncccn1)c1ccccc1 (configuration not stated)	91.5*	108.0*	12.2	6.4	-2.0	-0.5
SMILES	TROY signal inh	TWEAK Fn14 block	Peg3 prom inh	HIF-2a block	KKLEB cytotox	CF NFkB block
CC(C)C(=O)N1CCN(c2ccc(NC(=O)c3ccc4c(c3)OCCO4)cc2Cl)CC1	61.1*	82.3*	33.2	-147.1	-6.9	7.7
O=C(N=C1SC2CS(=O)(=O)CC2N1Cc1ccc(F)cc1)C1CCCO1 (configuration not stated)	3.1	3.2	-13.5	14.0	18.9	-24.2
CCN(CC)CCNC(=O)CCc1c(C)nc2c(c(C)nn2-c2ccc(C)c(C)c2)c1C	-41.2	-16.4	82.1*	0.7	-6.4	7.7
COc1ccc(-c2sc3ccccc3c2-c2ccc(O)cc2)cc1	-4.7	29.2	42.1	5.7	12.3	1.4
COc1cc(/C=C2/SC(=Nc3ccc(O)cc3)NC2=O)ccc1O	40.1	60.3*	-56.6	13.1	3.2	71.3*
CC1(C(=O)NCCC#N)CCN1C(=O)CC(c1ccccc1)c1ccccc1 (configuration not stated)	-13.3	17.4	-1.7	-1.2	6.3	-0.2
CC(=O)N(Cc1ccccc1)C(CC(=O)NCc1ccccc1)C(=O)O (configuration not stated)	-11.3	15.8	5.6	12.3	-1.5	-13.3
Cc1ccc(OCCn2c(=S)[nH]c3ccccc32)c(C(C)C)c1	4.7	11.0	18.9	20.6	-0.8	0.2
COc1ccc2nc(C)cc(N/N=C/c3cccc(OC)c3O)c2c1	-42.0	-59.2	110.6*	16.8	-2.3	-84.8
CCOc1ccc(Cl)cc1C1=CC(=O)C[C@H](c2ccc(OC)cc2)C1	16.3	-9.4	11.1	16.6	-13.9	30.6
NS(=O)(=O)c1ccc(CCNCc2ccccc2OCc2ccc(Cl)cc2)cc1	-9.3	2.8	86.8*	-2.1	-0.4	14.3
Oc1ccc(O)c(Cc2nc3ccccc3s2)c1	63.2*	35.2	1.4	13.3	-8.7	45.6
O=C(CNc1ccccc1F)Nc1cc(S(=O)(=O)N2CCCCC2)ccc1Cl	17.6	-9.2	26.3	14.2	-10.7	0.9
CC(C)(C)S(=O)N1Cc2cc(C(=O)O)nc(-c3cccc(-c4cc5ccccc5o4)c3)c2[C@H]1CCO (some centres not stated)	-16.1	-14.8	-20.7	-11.1	-8.2	-10.6
COc1cccc(/C=N/NC(=O)c2cc3cc([N+](=O)[O-])ccc3s2)c1O	16.8	-6.3	83.7*	14.1	-12.1	-29.4
CC1CCN(CCCCOc2ccc(C(C)(C)C)cc2)CC1	9.6	-2.0	-0.8	5.8	10.2	4.0
CC(C)(Sc1ccc(CCN(CCCCC2CCCCC2)C(=O)NC2CCCCC2)cc1)C(=O)O	50.6*	-37.2	14.1	7.6	-15.7	-3.4
Oc1ccc(Nc2nc(NCC3CCCO3)c3ccccc3n2)cc1 (configuration not stated)	-42.3	7.7	6.3	22.4	6.1	-25.8
O=C(CNC(=O)c1ccc(Br)o1)NCc1ccc(Cl)cc1	2.5	10.0	4.7	12.3	-6.6	12.2
O=C(CC1C(=O)NCCN1C(=O)c1ccccc1)Nc1cc(Cl)ccc1Cl (configuration not stated)	3.5	1.5	-3.1	6.4	14.4	-24.2
CCN(Cc1ccncc1)C(=O)c1ccc(C)c(S(=O)(=O)N2CCCCC2)c1	0.1	2.9	-4.2	10.4	-13.7	-0.7
CC1CCN(CCNC(=O)c2ccc3c(=O)n(Cc4ccc(Cl)cc4)c(=S)[nH]c3c2)CC1	-36.1	-33.0	94.5*	30.3	-12.5	-5.1
CC(NC(=O)c1ccc(F)cc1)c1ccc2c(c1)CCCC2 (configuration not stated)	52.8*	20.1	-73.3	-56.0	-0.1	-5.1
O=C(O)c1cc(NC(=O)C2CCCO2)cc(C(=O)O)c1 (configuration not stated)	16.2	30.6	11.2	15.2	1.4	-14.8
